# Compounds with a hit are over-represented: about 9.9% of the library has one in this group of screens.
# Tau ThT inhib: inhibitors of human tau fibril formation, thioflavin T binding; recombinant tau K18 P301L, heparin-induced fibrillization, ThT fluorescence; Potency, µM (highest dose often 57.4 µM), usual class: inhibitors; hit rate 2.1% among 270,000; AID 1460; active = well fitted curve in the direction sought with a large enough effect; inconclusive = small, poorly fitted or top-dose-only effect, or another doubt; inactive = no such curve, though single readings can be large; an effect the other way counts as inactive or inconclusive; also: nearly all actives have a fitted effect of over 55% in size
#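 Heparin-induced (20 uM) aggregation of recombinant human K18 P301L tau, 15 uM unlabeled with 0.24 uM labeled, pH 7 acetate buffer, 6 hr at 37 C with compound. Fibrils quantified by 30 uM ThT fluorescence after 1 hr ambient incubation.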
# Tau fluor counter: counter-screen for tau fibril formation inhibitors | tau K18 P301L Alexa594 fluorescence, heparin fibrillization | Potency, µM (top dose mostly 57.7 µM) | hit rate 0.93% among 280,000 | AID 1463; active = well fitted curve in the direction sought with a large enough effect; inconclusive = small, poorly fitted or top-dose-only effect, or another doubt; inactive = no such curve, though single readings can be large; an effect the other way counts as inactive or inconclusive; also: nearly all actives have a fitted effect of over 55% in size
#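 Human tau K18 P301L (15 uM unlabeled, 0.24 uM Alexa 594-labeled) in 100 mM sodium acetate pH 7 with 20 uM heparin, 6 hr at 37 C. ThT 30 uM added, 1 hr ambient; Alexa 594 FP and total fluorescence read at 555/632 nm.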
# HPGD block: inhibitors of human 15-hydroxyprostaglandin dehydrogenase (HPGD); P15428; purified HPGD, NADH fluorescence kinetic, PGE2 substrate; Potency, µM, most hits filed as inhibitors; hit rate 4.3% among 150,000; AID 894
# Target sequence (P15428 whole entry, looked up): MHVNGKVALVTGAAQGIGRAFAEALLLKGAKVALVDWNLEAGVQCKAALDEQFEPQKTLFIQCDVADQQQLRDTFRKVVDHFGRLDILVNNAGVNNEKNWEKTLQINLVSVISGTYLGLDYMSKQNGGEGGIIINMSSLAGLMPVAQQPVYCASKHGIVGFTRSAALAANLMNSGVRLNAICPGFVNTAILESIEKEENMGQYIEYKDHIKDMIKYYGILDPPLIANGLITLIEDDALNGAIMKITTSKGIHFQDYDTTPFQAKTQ
#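 20 nM HPGD preincubated 15 min at room temperature with compound in 50 mM Tris-HCl pH 8, 0.01% Tween 20. Started with 1 mM NAD+ and 30 uM prostaglandin E2; NADH fluorescence (360/450 nm) read 5 times over 30-s intervals, last minus first.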
# KDM4E inh: JMJD2E (human) inhibition. JMJD2E catalytic domain, FDH-coupled NADH fluorescence (FDH is formaldehyde dehydrogenase). Potency, µM (titrated, usually from 57.1 µM), usual class: inhibitors. B2RXH2. AID 2147. hit rate 1.6% among 230,000; also: nearly all actives have a fitted effect of over 50% in size
# Target sequence (B2RXH2 1-337 limits assumed): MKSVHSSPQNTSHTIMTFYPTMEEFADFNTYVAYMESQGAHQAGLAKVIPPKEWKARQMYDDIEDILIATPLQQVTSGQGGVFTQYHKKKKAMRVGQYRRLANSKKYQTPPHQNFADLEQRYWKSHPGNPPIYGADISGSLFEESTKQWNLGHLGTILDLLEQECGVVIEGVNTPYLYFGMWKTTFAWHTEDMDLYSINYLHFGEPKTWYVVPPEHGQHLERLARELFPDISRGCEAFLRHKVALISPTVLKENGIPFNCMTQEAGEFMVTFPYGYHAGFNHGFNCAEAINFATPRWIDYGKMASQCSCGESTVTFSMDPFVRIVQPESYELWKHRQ
# Tau FP inhib: blocks human tau fibril formation measured by polarization. K18 P301L tau heparin fibrillization, Alexa594 FP, 6 h. hit rate 0.39% among 280,000. AID 1468. P10636. Potency, µM (top dose mostly 57.7 µM), most hits filed as inhibitors; active = well fitted curve in the direction sought with a large enough effect; inconclusive = small, poorly fitted or top-dose-only effect, or another doubt; inactive = no such curve, though single readings can be large; an effect the other way counts as inactive or inconclusive; also: nearly all actives have a fitted effect of over 55% in size
#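 Human tau K18 […] P301L fragment, 15 uM unlabeled plus 0.24 uM Alexa 594-labeled tau (final), with compound and 20 uM heparin in 100 mM sodium acetate pH 7; 6 hr at 37 C, then Alexa 594 FP read.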
# ALDH1A1 inh: blocks purified human ALDH1A1 activity; Potency, µM (titrated, usually from 75.3 µM), actives largely listed as inhibitors; AID 1030; hit rate 7.3% among 220,000; Purified ALDH1A1, NADH fluorescence, propionaldehyde substrate; P00352
# Numbers stand for hits; 0 = inactive; ? = inconclusive; - = no result given; [ ] = dose if it differs, or a comment. Unless noted, calls follow the shape of the dose curve; as a rule, active = well fitted inhibition curve with a large enough effect (not every such curve was filed as active); inconclusive = small, poorly fitted or top-dose-only effect, or another doubt; inactive = no such curve, though single readings can be large or run the other way.
SMILES,Tau ThT inhib,Tau fluor counter,HPGD block,KDM4E inh,Tau FP inhib,ALDH1A1 inh
CC(C)NC(=O)NC(=O)COC(=O)Cc1ccsc1,0,0,0,0,0,14µM
O=C(NCCc1c[nH]c2ccccc12)c1cc2sccc2n1Cc1ccccc1,0,8.91µM[quencher],0,0,0,?
O=c1[nH]c(NCCO)nc2c1C1(CCCC1)Cc1ccccc1-2,0,0,?,?,0,?
CC(C)(C)C1CCc2c(sc(NC(=O)Cn3nnc(-c4ccccc4F)n3)c2C#N)C1 (centres undefined),0,?,-,-,?,-
O=S(=O)(N/N=C1/CCCc2ccccc21)c1ccc(Br)cc1,0,0,0,0,0,14µM
CCCOc1cccc(C(=O)N(Cc2ccc(C)o2)C2CCS(=O)(=O)C2)c1 (centres undefined),0,0,-,-,0,-
O=c1[nH]ncc(N2CCN(Cc3ccccc3)CC2)c1Cl,0,0[2.34 µM],-,0,0[2.34 µM],?
Cc1cc(C2(c3cc(C)c(O)cc3C)OS(=O)(=O)c3ccccc32)c(C)cc1O,-,-,0,-,-,28.2µM
O=[N+]([O-])c1ccc(O)c(/C=N/Nc2nc3ccccc3[nH]2)c1,8.9µM,?,0,?,0,?
COc1ccc(Oc2nc3c(c(=O)n(C)c(=O)n3C)n2Cc2ccccc2)cc1,0,0,0,0,0,16µM
O=C1c2sc3nc4c(c(=O)n3c2C(=O)N1c1ccccc1)CCC4,0,0,-,0,0,?
CN(C)c1ccc(C(=S)N2CCN(C(=S)Nc3ccccc3)CC2)cc1,0,0,-,0,0,?
CCN(CC)S(=O)(=O)c1cccc(NC(=O)c2ccccc2Br)c1,0,0,-,0,0,11.2µM
Cc1ccn(C(=O)c2ccc(NC(=O)C3CC3)cc2)n1,0,0,-,?,0,0
COc1ccc(C(=O)c2ccccc2)c(O)c1O,?,0,0,22µM,0,0
Oc1c(C=Nc2cccc3cccnc23)sc2ccccc12,?,?,0,?,0,?
COc1ccccc1CNC(=O)c1cnc2sc(N3CCOCC3)nn2c1=O,0,0,-,-,0,-
CC(NC(=O)CSc1nc2ccccc2c(=O)[nH]1)c1ccccc1 (centres undefined),0,0,0,0,0,0
CCc1cc2c(=O)c(-c3ccc4c(c3)OCCO4)c(C)oc2cc1OS(C)(=O)=O,0,0,0,0,0,4.5µM
CC1(C)CCCN(C(=O)c2ccc3c(c2NCCO)C(=O)c2ccccc2C3=O)C1,14µM,?,16µM,0,0,?
Cc1ccc(OCCOc2ccc(Cl)cc2Cl)c([N+](=O)[O-])n1,?,?,31.6µM,0,0,0
CO[C@@H]1COC(=O)[C@@H](C)COC(=O)[C@@H](C)NC(=O)C/C=C\[C@@H]1C,0[11.5 µM],0[11.6 µM],-,-,0[11.6 µM],0[13.5 µM]
COc1ccc(S(=O)(=O)N(C(=O)C(C)C)c2ccc3oc(=O)sc3c2)cc1,?,0,0,0,0,?
COc1ccc(N)cc1-n1c(C)ccc1C,3.2µM,?,-,?,?,14µM
CCOc1ccc(-n2c(/C=C/c3cccc(F)c3)nc3cc(OC)c(OC)cc3c2=O)cc1,0,0,-,-,0,-
SMILES,Tau ThT inhib,Tau fluor counter,HPGD block,KDM4E inh,Tau FP inhib,ALDH1A1 inh
CCC(=O)Nc1ccc(-c2cc(-c3ccccc3)nc(-c3ccc(NC(=O)CC)cc3)n2)cc1,0,?,?,?,11.2µM,?
Cc1ccc(CNC(=O)CN2C(=O)C3(OCCCO3)c3ccccc32)cc1,0,0,0,0,0,?
Cc1ccccc1-c1cc(-c2ccccc2O)on1,0,?,14.1µM,0,0,0
COc1ccccc1C(=O)NC(=S)N1CCCc2ccccc21,0,0,8.9µM,0,0,3.2µM
COCCN=C1Sc2nc3c(C)cccc3cc2CN1Cc1ccco1,?,0,22µM,?,0,3.5µM
Cn1c(-c2sc3ccccc3c2Cl)n[nH]c1=S,?,0,20µM,?,0,?
CS(=O)(=O)N(CC(=O)NCCSC1CCCCC1)c1ccc2c(c1)OCO2,0,0,0,0,0,?
Cc1ccc(C(=O)Nc2sc(C)c(C)c2C(=O)c2ccccc2)cc1,?,0,20µM,0,0,10µM
COc1cc(NC(=O)Cn2c(=O)oc3cc(S(=O)(=O)N4CCCCCC4)ccc32)cc(OC)c1,0,?,-,-,?,-
COc1c(C)cc(S(=O)(=O)NCCc2c(C)[nH]c3ccccc23)c(C)c1C,?,16µM[quencher],-,-,?,-
O=C(O)CCSCC(=O)c1ccc2c(c1)OCCO2,?,0,0,0,0,15µM
Cc1cc(=O)[nH]c(SCc2cccc(Br)c2)n1,0,0,14µM,0,0,0
CC1(C)Cc2nc(NC3CCCCC3)c(C#N)cc2CO1,0,0,-,0,0,?
CC(C)(C)c1cc[n+](C2=C([O-])c3ccccc3C(=O)/C2=N\S(=O)(=O)c2ccccc2)cc1,16µM,?,-,?,?,-
COC(=O)C1=C(C)N(CCc2ccc(OC)c(OC)c2)C(=O)C1,?,0,0,0,0,?
Fc1ccc(CSc2nc3ccccc3[nH]2)c2ccccc12,0,?,?,0,25.1µM,0
O=C(N=Nc1ccc(NOC(=O)c2ccccc2Br)cc1)c1ccccc1O,10µM,?,-,?,?,22µM
O=C(COC(=O)c1cc(-c2cccs2)nn1-c1ccccc1)Nc1ccc(F)c([N+](=O)[O-])c1,0,0,0,0,0,?
CCCc1cc(=O)[nH]c(SCc2ccc(F)cc2)n1,0,0,-,0,0,-
CCCCC1=CC2=C(c3ccco3)C(=O)C(C)(OC(=O)c3ccc(Cl)nc3)C(=O)C2=CO1 (centres undefined),0,0,0,0,0,0
O=C(NC(=S)N1CCN(Cc2ccccc2)CC1)c1cccnc1,0,0,-,0,0,0
CCOC(=O)N[C@H](Cc1c[nH]c2ccccc12)C(=O)Nc1cccc(Cl)c1,0,?,-,-,0,-
COCCn1nnnc1CN(Cc1cccnc1)Cc1cc2cc(OC)ccc2[nH]c1=O,0,0,?,?,0,?
COc1ccc2nc(N3C(=O)CNC3=S)sc2c1,-,0,-,0,0,-
CCCCC(CC(O)COCC(C)C)C(=O)NNC(=S)Nc1ccccc1 (centres undefined),0,0,0,0,0,10µM
O=C(CN1CCOCC1)Nc1ccc2c(c1)OCO2,0,0,-,0,0,0
COc1cc(Sc2ccc(C)cc2)c(OC)cc1N,?,?,28.2µM,0,0,3.55µM
Cc1ccccc1/C=C1\SC(=S)N(/N=C/c2cc([N+](=O)[O-])ccc2O)C1=O,25.1µM,?,-,0,0,0.398µM
